Inconclusive results are not listed. A number with no mark means an inactive call. Calls follow the shape of the full dose curve.
Assay: qHTS assay for small molecule agonists of the antioxidant response element (ARE) signaling pathway - cell viability counter screen (AID 743203); also: nearly all actives have a fitted effect of over 55% in size
Details: ARE-bla HepG2 viability, CellTiter-Glo luminescence, 16 h; series mostly up to 73.3 µM; viability change, negative = cytotoxic: at the top concentration
Description: National Center for Advancing Translational Sciences [NCATS]
NIH Chemical Genomics Center [NCGC]
U.S. Environmental Protection Agency [EPA]
National Institutes of Environmental Health Sciences [NIEHS]
National Toxicology Program [NTP]
U.S. Food and Drug Administration [FDA]
Oxidative stress has been implicated in the pathogenesis of a variety of diseases ranging from cancer to neurodegeneration. The antioxidant response element (ARE) signaling pathway plays an important role in the amelioration of oxidative stress. The CellSensor ARE-bla HepG2 cell line (Invitrogen) can be used for analyzing the Nrf2/antioxidant response signaling pathway. Nrf2 (NF-E2-related factor 2) and Nrf1 are transcription factors that bind to AREs and activate these genes. The CellSensor ARE-bla Hep G2 cell line contains a beta-lactamase reporter gene under control of the Antioxidant Response Element (ARE) stably integrated into HepG2 cells. The activation of the report gene under culture conditions can be detected by fluorescence intensity. This cell line has been used to screen the Tox21 10K compound library to identify agonists that induce oxidative stress. The cytotoxicity of the Tox21 compound library against the ARE-bla cell line was tested in parallel by measuring the cell viability using CellTiter-Glo assay (Promega, Madison, WI) in the same wells.
Tox21 Assay Protocol Summary:
ARE-bla HepG2 cells were dispensed at 2,000 cells/5 ul/well in 1536-well white wall/solid bottom plates using a Multidrop Combi (ThermoFisher Scientific, Waltham, MA) dispenser. After the assay plates were incubated at 37C/5% CO2 for 5 hrs, 23 nL of compounds dissolved in DMSO, positive controls or DMSO only was transferred to the assay plate by a pintool work station (Kalypsys, San Diego, CA). The plates were incubated at 37C/5% CO2 for 16 hrs, followed by addition of 4 ul/well of CellTiter-Glo reagent into the assay plates using a Flying Reagent Dispenser (Aurora Discovery, San Diego, CA). After 30 min incubation at room temperature, the luminescence intensity in the assay plates was measured using a ViewLux (PerkinElmer, Shelton, CT) plate reader.
% is scaled to controls: 0 for no effect and ±100 for the full control effect.

Row | Compound | viability change, negative = cytotoxic
1 | CCCCCCn1c(=O)c2c(ncn2C)n(C)c1=O | 12.5%
2 | CCCCCCCCc1ccc(S(=O)(=O)O)cc1 | -23.4%
3 | O=C(O)c1ccccc1Nc1cc(Cl)ccc1C(=O)O | -5.88% [at 34.3 µM]
4 | CC1(C)C(=O)N(Cl)C(=O)N1Br | 5.66%
5 | CCCCCCCCCCCCCCCCOP(=O)([O-])OCC[N+](C)(C)C | -7.38%
6 | Cc1ccc(C=O)s1 | 8.56%
7 | CCOC(=O)[C@H](CCc1ccccc1)N[C@@H](C)C(=O)N1Cc2cc(OC)c(OC)cc2C[C@H]1C(=O)O | 2.85%
8 | CC[C@H]1CC[C@H](NCc2cc3c(cc2OC)[C@H]2C[C@H]2C(=O)N3C)[C@H](c2ccccc2)N1 | -5.84%
9 | Cc1onc(-c2ccccc2)c1C(=O)Cl | 7.33%
10 | Clc1cccc(-c2cc(Cl)cc(Cl)c2)c1 | 10.6%
11 | CCOC(=O)c1cc(=O)c2c(OCC(COc3cccc4oc(C(=O)OCC)cc(=O)c34)OC(=O)[C@@H](N)CCCCN)cccc2o1 | -2.8%
12 | O=C(O[C@@H](C(=O)O)[C@@H](OC(=O)c1ccccc1)C(=O)O)c1ccccc1 | -0.862% [at 94.8 µM]
13 | CN1CCC[C@@H]1Cc1c[nH]c2ccc(CCS(=O)(=O)c3ccccc3)cc12 | 8.09%
14 | CCCCCCCCOC(=O)CCCCCCCCC(=O)OCCCCCCCC | 9.32%
15 | CCCNC(C)(C)COC(=O)c1ccccc1 | -10.8%
16 | CC(=O)OC1C2(C)CCC(C2)C1(C)C (stereo not given) | 5.59%
17 | O=C1CCC(C2CCCCC2)CC1 | 0.842%
18 | CC/C=C\CCOC(=O)CCCCC | -20%
19 | CN(C)CCOc1ccccc1Cc1ccccc1 | 12.3%
20 | COc1cc(Cl)ccc1Cl | -2.81% [at 94.8 µM]

Row | Compound | viability change, negative = cytotoxic
21 | O=C1C=CC(=O)O1 | 4.2% [at 94.8 µM]
22 | CO[C@@]1(NC(=O)CSCC#N)C(=O)N2C(C(=O)O)=C(CSc3nnnn3C)CS[C@@H]21 | 9.75%
23 | O=C(CC(=O)C(F)(F)F)c1ccccc1 | -0.234% [at 94.8 µM]
24 | CCCCCCCCCC/C=C/C#N | 14.6%
25 | O=C(C(Cl)Cl)N1CCOC12CCCCC2 | -15.8%
26 | NS(=O)(=O)c1cc(-c2nn[nH]n2)c(NCc2cccs2)cc1Cl | -14%
27 | C/C(=N\O)[C@@H](C)NCC(C)(C)CN[C@H](C)/C(C)=N/O | 9.92%
28 | CCOC(=O)C1CC(=O)C(=C(O)C2CC2)C(=O)C1 (stereo not given) | -6.58%
29 | CN(C)CC[C@@H](c1ccc(Cl)cc1)c1ccccn1 | 13%
30 | C=CCCCCCCCCO | -16.7%
31 | O=C1CCCCC1C1CCCCC1 (stereo not given) | -20.9%
32 | CCN(CC)CCNC(=O)COc1ccc(Cl)cc1 | 4.56%
33 | CCOC(=O)NCCC[Si](OCC)(OCC)OCC | 8.52%
34 | CCCNC(C)C(=O)Nc1c(C)csc1C(=O)OC (stereo not given) | 11.2%
35 | CCCCCCCCCC#N | -2.17%
36 | CCN(O)CC | 0.515%
37 | Cc1ccc([N+](=O)[O-])c(N)c1 | 1.13%
38 | CCNCCO | 5.6%
39 | O=CCCc1ccccc1 | 12.3%
40 | O=C(O)C(=O)Cc1c[nH]c2ccccc12 | 16.3%

Reference: PubChem BioAssay (Tox21)
